CYP2C19 inhib: blockers of cytochrome P450 2C19 activity – biochemical, luminescence, ADME assay, primary screen; P33261; CYP2C19 Supersomes, luciferin-H EGE luminescence, 30 min; inhibition, % at 5 µM; 96,000 compounds, 21% hits; AID 778, 2007;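 active = CYP2C19 inhibition above a set limit at 5 µM in the primary screen, cut at about 50% in these data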;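 note: plate controls were negative control wells for no effect and 2.5 mM tranylcypromine positive control for full effect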
CYP2C9 inhib: blockers of cytochrome P450 2C9 activity – biochemical, luminescence, ADME assay, primary screen. P11712. CYP2C9 Supersomes, luciferin-H conversion. inhibition, % at 5 µM. 96,000 compounds, 20% hits. AID 777, 2007;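 active = blocking of liver enzyme CYP2C9 beyond about 50% at 5 µM, limit read from the data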
PLAP activator: PLAP enzyme activators, biochemical, luminescence, HTS. purified PLAP enzyme, luminescent substrate read-out; hits give high values. activation fold at 20 µM. 96,000 compounds, 1.2% hits. AID 696, 2007; in the data active = activation fold above about 2
CYP2C9 act: human CYP2C9 activators, primary screen, biochemical, luminescence; Cytochrome P450 2C9 (Homo sapiens), P11712; recombinant CYP2C9, luciferin-H conversion; hits give high values; factor 1 = untreated enzyme, 0 = blocked; activation factor at 5 µM; 96,000 compounds, 1.4% hits; AID 1024, 2008;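 active = activation factor of 2 or more for CYP2C9 at a 5 µM dose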;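 note: 0 = sulfaphenazole-blocked wells and 1 = vehicle-only wells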
CYP2C19 act: human CYP2C19 activators, primary screen, biochemical, luminescence. recombinant CYP2C19, luciferin-H EGE luminescence; hits give high values; 0 = fully inhibited enzyme, 1 = untreated enzyme. 96,000 tested, under 10 active. AID 1025, 2008. Cytochrome P450 2C19 (Homo sapiens), P33261. activation factor at 5 µM;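 active = activation factor of at least 2 at 5 µM in the primary screen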;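 note: 0 = wells with 2.5 mM tranylcypromine and 1 = vehicle-only wells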
Numbers without * were called inactive. In the library only some 31% were active in any assay of this set; here they are far more common.

SMILES	CYP2C19 inhib	CYP2C9 inhib	PLAP activator	CYP2C9 act	CYP2C19 act
Cc1cc2oc(=O)cc(CN3CCCc4ccccc43)c2cc1C	96*	96*	1	0	0
COc1ccc(C(=O)N[C@H](C(=O)NCC2CCCCC2)C(C)C)cc1	26	26	1	0.7	0.7
CC(Sc1nc(-c2ccccc2)cc(C(F)(F)F)n1)C(=O)NCCN1CCOCC1 (stereo unspecified)	12	3	1.5	1	0.9
CC1CCN(C(=O)C2CCC(CNS(=O)(=O)c3cccc4cccnc34)CC2)CC1 (stereo unspecified)	-2	-191	1.6	2.9*	1
Cc1nnc(C)n1/N=C/c1ccc(O)cc1	-2	10	0.9	0.9	1
O=C(Cc1ccc(Br)cc1)N1CCCCCC1	53*	10	0.8	0.9	0.5
S=c1[nH]ncn1/N=C/c1ccc(N2CCOCC2)cc1	24	4	0.8	1	0.8
O=C(CCn1cccc1)NC1CCCc2ccccc21 (stereo unspecified)	12	2	0.9	1	0.9
CCOC(=O)Nc1sc(C(=O)N(CC)CC)c(C)c1C(=O)OCC	50	69*	1	0.3	0.5
CCCOc1ccc(-c2nnc(-c3ccncc3)o2)cc1	99*	89*	1.1	0.1	0
CC(C)Cc1nnc(NC(=O)c2ccc([N+](=O)[O-])cc2)s1	10	-27	1	1.3	0.9
C(=C\c1ccccc1)/CSc1nnc(-c2ccccc2)n1Cc1ccco1	47	49	1.1	0.5	0.5
O=c1cnc2ccccc2n1CC1CCCCC1	96*	32	0.7	0.7	0
COc1ccccc1-n1cnnc1SCC(=O)c1ccc[nH]1	59*	41	0.9	0.6	0.4
COC(=O)c1cc(OC)c(OC)cc1NC(=O)CN1CCCCC1	4	-2	1	1	1
COC(=O)C1=C(C(=O)c2ccc(C)cc2)C(c2ccc(O)c(OC)c2)n2nnnc2N1 (stereo unspecified)	6	69*	0.9	0.3	0.9
COc1ccc(OC)c(C(C(=O)NCc2ccco2)N(C(=O)Cn2nnc3ccccc32)C2CC2)c1 (stereo unspecified)	49	9	1	0.9	0.5
CCOc1ccc(NC(=O)N(C2CCCCC2)C(C)c2ccncc2)cc1 (stereo unspecified)	63*	68*	1.6	0.3	0.4
O=C(CSc1nnc(Cc2ccccc2)n1-c1cccc(Cl)c1)N1CCOCC1	16	20	1.4	0.8	0.8
CCOC(=O)c1c(NC(=O)c2ccc(Cl)s2)sc(C)c1C	0	7	1.1	0.9	1
COc1ccc(-c2nnc3ccc(SC)nn23)cc1	2	15	1.1	0.9	1
O=C(c1noc2c1CCCC2)N1CCN(Cc2ccccc2)CC1	97*	4	1.2	1	0
COc1cccc(CC(=O)Nc2nccs2)c1	41	13	0.9	0.9	0.6
CCc1ccc(-c2nc(CSCC(=O)NCCCN3CCCC3=O)c(C)o2)cc1	14	88*	1.4	0.1	0.9
Cc1ccc(C2CC(=O)Nc3cc4c(cc32)OCCO4)s1 (stereo unspecified)	9	35	0.8	0.7	0.9
CC(C)C(=O)N1CCN(c2nc(-c3ccccc3)c3c(c2C#N)CCCC3)CC1	98*	94*	1.6	0.1	0
COCCN(C(=O)Nc1ccc(OC)cc1OC)C1CCN(C(C)=O)CC1	-11	1	1.2	1	1.1
Cc1ccc(S(=O)(=O)N2CCC(C(=O)N3CCC[C@H]3C(=O)NC3CCS(=O)(=O)C3)CC2)cc1 (stereo partly specified)	-8	-13	2*	1.1	1.1
